According to PubChem BioAssay AID1159580 (chemical genetic matrix, 2015):
Among all 5,500 compounds or so, about 2,000 (36%) were called active. Roughly 18% stayed inconclusive and do not appear here. The list shows a part of the results. A number with no mark means an inactive call. Cut-off read from the data, not from the text of the source: active = normalized growth mostly below about 0.91 (no sharp cut-off); inconclusive = no clear call, values can overlap the other calls; inactive = mostly above about 0.92.

Test: chemical genetic growth profiling, strain panel (AID 1159580);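 note: tested at 20 µM; growth read once vehicle control cultures reached saturation at 30 °C; 1 = growth at the plate median or of vehicle wells; lower values mean less growth of the strain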
Details: S. cerevisiae deletion strains, growth OD

SMILES: C/C=C(/C)C(=O)OC1CCC2(C)C3CCC4C5(O)CC(O)C6(O)C(CN7CC(C)CCC7C6(C)O)C5(O)CC42OC13O (configuration not stated)
- normalized growth (locus YAL021C, strain ccr4, active compounds read low): 0.955
- normalized growth (locus YAL026C, strain drs2, active compounds read low): 0.954
- normalized growth (locus YAL030W, strain snc1, active compounds read low): 1.01
- normalized growth (locus YBL061C, strain skt5, active compounds read low): 1.01
- normalized growth (locus YBR009C, strain hhf1, active compounds read low): 0.951
- normalized growth (locus YBR021W, strain FUR4, active compounds read low): 0.747 (active)
- normalized growth (locus YBR023C, strain chs3, active compounds read low): 0.992
- normalized growth (locus YBR171W, strain sec66, active compounds read low): 0.968
- normalized growth (locus YBR229C, strain ROT2, active compounds read low): 0.97
- normalized growth (locus YBR231C, strain swc5, active compounds read low): 0.991
- normalized growth (locus YBR279W, strain paf1, active compounds read low): 0.99
- normalized growth (locus YCL011C, strain gbp2, active compounds read low): 0.993
- normalized growth (locus YCL016C, strain dcc1, active compounds read low): 1.01
- normalized growth (locus YCL029C, strain bik1, active compounds read low): 0.979
- normalized growth (locus YCL069W, strain vba3, active compounds read low): 0.971
- normalized growth (locus YCR088W, strain abp1, active compounds read low): 0.993
- normalized growth (locus YDL005C, strain med2, active compounds read low): 1.01
- normalized growth (locus YDL035C, strain GPR1, active compounds read low): 0.922
- normalized growth (locus YDL040C, strain nat1, active compounds read low): 0.994
- normalized growth (locus YDL074C, strain BRE1, active compounds read low): 0.844
- normalized growth (locus YDL101C, strain DUN1, active compounds read low): 0.95
- normalized growth (locus YDL185W, strain tfp1, active compounds read low): 0.994
- normalized growth (locus YDL192W, strain arf1, active compounds read low): 0.96
- normalized growth (locus YDR001C, strain nth1, active compounds read low): 0.995
- normalized growth (locus YDR069C, strain doa4, active compounds read low): 1.01
- normalized growth (locus YDR101C, strain arx1, active compounds read low): 0.955
- normalized growth (locus YDR137W, strain rgp1, active compounds read low): 0.857
- normalized growth (locus YDR150W, strain NUM1, active compounds read low): 0.986
- normalized growth (locus YDR159W, strain sac3, active compounds read low): 0.974
- normalized growth (locus YDR162C, strain NBP2, active compounds read low): 0.942
- normalized growth (locus YDR195W, strain ref2): 1.04
- normalized growth (locus YDR297W, strain sur2, active compounds read low): 0.982
- normalized growth (locus YDR318W, strain mcm21, active compounds read low): 0.964
- normalized growth (locus YDR334W, strain swr1, active compounds read low): 0.977
- normalized growth (locus YDR335W, strain msn5, active compounds read low): 0.999
- normalized growth (locus YDR388W, active compounds read low): 0.953
- normalized growth (locus YDR392W, strain spt3, active compounds read low): 0.95
- normalized growth (locus YDR502C, strain sam2, active compounds read low): 0.937
- normalized growth (locus YEL003W, strain gim4, active compounds read low): 0.993
- normalized growth (locus YEL037C, strain rad23, active compounds read low): 0.984
- normalized growth (locus YEL061C, strain CIN8 (second series), active compounds read low): 0.981
- normalized growth (locus YEL061C, strain CIN8, active compounds read low): 0.961
- normalized growth (locus YER015W, strain faa2, active compounds read low): 0.999
- normalized growth (locus YER016W, strain bim1, active compounds read low): 1.07
- normalized growth (locus YER110C, active compounds read low): 0.963
- normalized growth (locus YER111C, strain swi4, active compounds read low): 0.995
- normalized growth (locus YER155C, strain BEM2 (second series), active compounds read low): 0.969
- normalized growth (locus YER155C, strain BEM2, active compounds read low): 0.966
- normalized growth (locus YER167W, strain BCK2, active compounds read low): 0.852 (active)
- normalized growth (locus YFR010W, strain ubp6, active compounds read low): 0.969
- normalized growth (locus YGL078C, strain dbp3, active compounds read low): 0.989
- normalized growth (locus YGL086W, strain mad1, active compounds read low): 0.953
- normalized growth (locus YGL167C, strain pmr1, active compounds read low): 0.996
- normalized growth (locus YGL173C, strain kem1, active compounds read low): 0.998
- normalized growth (locus YGL227W, strain vid30, active compounds read low): 1
- normalized growth (locus YGL240W, strain doc1, active compounds read low): 0.988
- normalized growth (locus YGL248W, strain PDE1, active compounds read low): 0.928
- normalized growth (locus YGL253W, strain hxk2, active compounds read low): 1
- normalized growth (locus YGR135W, strain pre9, active compounds read low): 0.928
- normalized growth (locus YGR252W, strain gcn5, active compounds read low): 0.789
- normalized growth (locus YHR013C, strain ard1, active compounds read low): 0.995
- normalized growth (locus YHR027C, strain rpn1, active compounds read low): 1
- normalized growth (locus YHR030C, strain SLT2, active compounds read low): 0.982
- normalized growth (locus YHR079C, strain IRE1 (second series), active compounds read low): 0.972
- normalized growth (locus YHR094C, strain hxt1, active compounds read low): 0.971
- normalized growth (locus YHR129C, strain ARP1, active compounds read low): 0.955
- normalized growth (locus YHR142W, strain chs7, active compounds read low): 0.974
- normalized growth (locus YHR200W, strain rpn10, active compounds read low): 0.973
- normalized growth (locus YIL066C, strain RNR3, active compounds read low): 0.885
- normalized growth (locus YIL073C, strain SPO22, active compounds read low): 0.924
- normalized growth (locus YIL125W, strain kgd1, active compounds read low): 0.976
- normalized growth (locus YIR030C, strain dcg1, active compounds read low): 0.978
- normalized growth (locus YJL092W, strain hpr5, active compounds read low): 1
- normalized growth (locus YJL095W, strain BCK1 (second series), active compounds read low): 1
- normalized growth (locus YJL095W, strain BCK1, active compounds read low): 0.891
- normalized growth (locus YJL115W, strain asf1, active compounds read low): 0.985
- normalized growth (locus YJL129C, strain trk1, active compounds read low): 1
- normalized growth (locus YJL134W, strain LCB3, active compounds read low): 0.983
- normalized growth (locus YJL154C, strain vps35, active compounds read low): 0.989
- normalized growth (locus YJL164C, strain tpk1, active compounds read low): 0.996
- normalized growth (locus YJL166W, strain qcr8, active compounds read low): 0.994
- normalized growth (locus YJL168C, strain set2, active compounds read low): 0.976
- normalized growth (locus YJL187C, strain SWE1 (second series), active compounds read low): 0.943
- normalized growth (locus YJR043C, strain POL32, active compounds read low): 0.845 (active)
- normalized growth (locus YKL009W, strain mrt4, active compounds read low): 0.987
- normalized growth (locus YKL068W, active compounds read low): 0.961
- normalized growth (locus YKL085W, strain MDH1 (second series), active compounds read low): 0.948
- normalized growth (locus YKL085W, strain MDH1, active compounds read low): 0.948
- normalized growth (locus YKL160W, strain elf1, active compounds read low): 1.02
- normalized growth (locus YKL190W, strain CNB1, active compounds read low): 0.979
- normalized growth (locus YKR001C, strain vps1, active compounds read low): 0.821 (active)
- normalized growth (locus YKR026C, strain gcn3, active compounds read low): 0.988
- normalized growth (locus YKR091W, strain srl3, active compounds read low): 1.01
- normalized growth (locus YLL001W, strain dnm1, active compounds read low): 0.985
- normalized growth (locus YLL026W, active compounds read low): 1
- normalized growth (locus YLL041C, strain sdh2, active compounds read low): 0.991
- normalized growth (locus YLR027C, strain aat2, active compounds read low): 1
- normalized growth (locus YLR039C, strain RIC1, active compounds read low): 0.889
- normalized growth (locus YLR058C, strain SHM2, active compounds read low): 0.949
- normalized growth (locus YLR102C, strain apc9, active compounds read low): 0.972
- normalized growth (locus YLR221C, strain rsa3, active compounds read low): 0.968
- normalized growth (locus YLR258W, strain gsy2, active compounds read low): 0.998
- normalized growth (locus YLR262C, strain YPT6 (second series), active compounds read low): 0.82 (active)
- normalized growth (locus YLR262C, strain YPT6, active compounds read low): 1
- normalized growth (locus YLR268W, strain sec22, active compounds read low): 0.938
- normalized growth (locus YLR320W, strain mms22, active compounds read low): 0.959
- normalized growth (locus YLR330W, strain CHS5, active compounds read low): 0.902 (active)
- normalized growth (locus YLR342W, strain FKS1 (second series), active compounds read low): 0.715 (active)
- normalized growth (locus YLR342W, strain FKS1, active compounds read low): 1
- normalized growth (locus YLR357W, strain rsc2, active compounds read low): 1.02
- normalized growth (locus YLR370C, strain arc18, active compounds read low): 0.994
- normalized growth (locus YLR371W, strain rom2, active compounds read low): 0.985
- normalized growth (locus YLR384C, strain iki3, active compounds read low): 0.991
- normalized growth (locus YLR418C, strain cdc73, active compounds read low): 0.705 (active)
- normalized growth (locus YML016C, strain PPZ1, active compounds read low): 0.969
- normalized growth (locus YML032C, strain rad52, active compounds read low): 0.935
- normalized growth (locus YML120C, strain ndi1, active compounds read low): 0.997
- normalized growth (locus YML124C, strain tub3, active compounds read low): 0.97
- normalized growth (locus YMR058W, strain fet3, active compounds read low): 0.993
- normalized growth (locus YMR078C, strain ctf18, active compounds read low): 0.968
- normalized growth (locus YMR125W, strain sto1, active compounds read low): 0.991
- normalized growth (locus YMR129W, active compounds read low): 1
- normalized growth (locus YMR205C, strain PFK2, active compounds read low): 0.986
- normalized growth (locus YMR223W, strain ubp8, active compounds read low): 0.957
- normalized growth (locus YMR231W, strain pep5, active compounds read low): 1
- normalized growth (locus YMR263W, strain SAP30, active compounds read low): 0.943
- normalized growth (locus YMR307W, strain GAS1, active compounds read low): 0.626
- normalized growth (locus YNL067W, strain RPL9B, active compounds read low): 0.962
- normalized growth (locus YNL071W, strain lat1, active compounds read low): 0.98
- normalized growth (locus YNL209W, strain ssb2, active compounds read low): 0.997
- normalized growth (locus YNL233W, strain BNI4, active compounds read low): 0.908
- normalized growth (locus YNL248C, strain rpa49, active compounds read low): 0.973
- normalized growth (locus YNL250W, strain rad50, active compounds read low): 0.992
- normalized growth (locus YNL271C, strain bni1, active compounds read low): 0.996
- normalized growth (locus YNL298W, strain CLA4, active compounds read low): 0.967
- normalized growth (locus YNL307C, strain MCK1, active compounds read low): 0.83 (active)
- normalized growth (locus YNL322C, strain KRE1 (second series), active compounds read low): 1.03
- normalized growth (locus YNL322C, strain KRE1, active compounds read low): 0.947
- normalized growth (locus YNR049C, strain mso1, active compounds read low): 1.02
- normalized growth (locus YNR052C, strain pop2, active compounds read low): 1.02
- normalized growth (locus YOL006C, strain TOP1, active compounds read low): 0.627
- normalized growth (locus YOL012C, strain htz1): 0.727
- normalized growth (locus YOL147C, strain pex11, active compounds read low): 0.96
- normalized growth (locus YOR001W, strain rrp6, active compounds read low): 0.937
- normalized growth (locus YOR061W, strain CKA2, active compounds read low): 0.975
- normalized growth (locus YOR069W, strain VPS5, active compounds read low): 0.981
- normalized growth (locus YOR070C, strain gyp1, active compounds read low): 0.987
- normalized growth (locus YOR080W, strain dia2, active compounds read low): 1
- normalized growth (locus YOR083W, strain WHI5, active compounds read low): 1.03
- normalized growth (locus YOR106W, strain vam3, active compounds read low): 1.02
- normalized growth (locus YOR136W, strain idh2, active compounds read low): 0.979
- normalized growth (locus YOR144C, strain elg1, active compounds read low): 0.963
- normalized growth (locus YOR184W, strain ser1, active compounds read low): 0.815 (active)
- normalized growth (locus YOR265W, strain rbl2, active compounds read low): 0.984
- normalized growth (locus YOR270C, strain vph1, active compounds read low): 0.94
- normalized growth (locus YOR290C, strain snf2, active compounds read low): 1.03
- normalized growth (locus YOR316C, strain cot1, active compounds read low): 0.969
- normalized growth (locus YPL051W, strain arl3, active compounds read low): 1.02
- normalized growth (locus YPL055C, strain LGE1, active compounds read low): 0.877
- normalized growth (locus YPL078C, strain atp4, active compounds read low): 1.01
- normalized growth (locus YPL106C, strain sse1, active compounds read low): 1.01
- normalized growth (locus YPL240C, strain hsp82, active compounds read low): 0.988
- normalized growth (locus YPR119W, strain clb2, active compounds read low): 0.969
- normalized growth (locus YPR141C, strain kar3, active compounds read low): 0.978
- normalized growth (locus YPR163C, strain tif3, active compounds read low): 0.964
- normalized growth (locus YPR167C, strain met16, active compounds read low): 0.967
- normalized growth (strain wtn01, active compounds read low): 0.949
